Article PMC4336329 (PLoS ONE, 2015)
The campaign covered roughly 310,000 compounds. About 2,200 (0.71%) showed an effect of 50% or more. The effect is printed as a negative number. What follows is part of a selection rich in strong results, with near analogues and random picks from the rest.

What follows are compounds tested against human ether-à-go-go-related gene (hERG) potassium channel (human, UniProt Q12809) (assay: primary screen, population patch clamp on CHO cells stably expressing hERG; higher = less effect of the substance).
Sequence of human ether-à-go-go-related gene (hERG) potassium channel (Q12809 whole entry, looked up): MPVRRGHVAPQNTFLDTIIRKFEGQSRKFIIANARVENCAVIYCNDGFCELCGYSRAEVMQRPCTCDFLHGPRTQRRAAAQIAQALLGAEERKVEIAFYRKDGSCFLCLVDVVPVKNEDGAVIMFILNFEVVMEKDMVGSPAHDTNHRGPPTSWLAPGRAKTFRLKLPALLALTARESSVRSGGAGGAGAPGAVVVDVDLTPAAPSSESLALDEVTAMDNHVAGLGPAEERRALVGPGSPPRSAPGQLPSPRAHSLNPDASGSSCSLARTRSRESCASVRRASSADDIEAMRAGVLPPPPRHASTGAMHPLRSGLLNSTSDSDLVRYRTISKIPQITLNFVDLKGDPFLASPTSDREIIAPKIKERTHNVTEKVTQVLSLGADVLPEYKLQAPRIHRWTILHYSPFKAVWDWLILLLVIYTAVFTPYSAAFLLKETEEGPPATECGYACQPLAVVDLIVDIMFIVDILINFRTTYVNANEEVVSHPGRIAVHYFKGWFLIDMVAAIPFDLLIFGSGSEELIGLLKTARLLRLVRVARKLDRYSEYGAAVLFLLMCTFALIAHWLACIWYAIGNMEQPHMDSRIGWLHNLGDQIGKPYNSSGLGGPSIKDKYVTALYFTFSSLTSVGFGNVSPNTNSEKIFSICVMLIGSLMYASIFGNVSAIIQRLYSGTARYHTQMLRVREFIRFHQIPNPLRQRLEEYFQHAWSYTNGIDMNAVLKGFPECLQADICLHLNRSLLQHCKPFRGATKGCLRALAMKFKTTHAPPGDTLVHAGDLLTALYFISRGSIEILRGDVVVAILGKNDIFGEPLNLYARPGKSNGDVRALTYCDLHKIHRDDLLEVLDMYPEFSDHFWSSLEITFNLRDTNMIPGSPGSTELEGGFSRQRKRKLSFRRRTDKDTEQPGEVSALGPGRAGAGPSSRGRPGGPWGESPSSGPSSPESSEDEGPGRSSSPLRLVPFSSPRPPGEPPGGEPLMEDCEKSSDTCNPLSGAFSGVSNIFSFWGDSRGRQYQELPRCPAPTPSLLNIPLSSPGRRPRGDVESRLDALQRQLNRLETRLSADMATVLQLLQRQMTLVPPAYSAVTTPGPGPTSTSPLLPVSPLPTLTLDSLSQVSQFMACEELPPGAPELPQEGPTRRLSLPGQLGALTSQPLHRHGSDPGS

First: c1ccc(-c2nc(N3CCCCCC3)c3ccccc3n2)nc1
Second: c1ccc(-c2nc(N3CCOCC3)c3ccccc3n2)nc1
The “hERG current change (%, negative = inhibition) at 1uM” value of the first is lower: -82.3% for the first, 5.13% for the second.

First: CCCCN(CCCC)c1nc(-c2ccncc2)nc2ccccc12
Second: CCCN(CCC)c1nc(-c2ccccn2)nc2ccccc12
The “hERG current change (%, negative = inhibition) at 1uM” value of the first is higher: 12% for the first, -72.4% for the second.

Compared with `COc1ccc(Nc2nc(N3CCCC3)c3ccccc3n2)cc1.Cl`, `Cl.Oc1ccc(Nc2nc(N3CCCC3)c3ccccc3n2)cc1` is lower in “hERG current change (%, negative = inhibition) at 1uM” value: -15% for the first, -62.7% for the second.

First: Cl.Nc1nc(N2CCN(c3ccccn3)CC2)nc2ccccc12
Second: Cl.Nc1nc(N2CCCCC2)nc2ccccc12
The “hERG current change (%, negative = inhibition) at 1uM” value of the first is lower: -52.8% for the first, -15.9% for the second.

Compared with `Nc1nc(N2CCOCC2)nc2ccccc12`, `c1ccc2c(N3CCCCC3)nc(N3CCOCC3)nc2c1` is higher in “hERG current change (%, negative = inhibition) at 1uM” value: -8.34% for the first, -7.24% for the second.

Going from `CCC(C)Nc1nc(-c2ccccn2)nc2ccccc12` (centres unmarked) to `c1ccc(N2CCN(c3nc(-c4ccccn4)nc4ccccc34)CC2)cc1`, the “hERG current change (%, negative = inhibition) at 1uM” value falls from -11.6% to -26.9%.

Going from `CN1CCN(c2nc(Nc3ccc(O)cc3)nc3ccccc23)CC1.Cl` to `c1ccc2c(N3CCCCC3)nc(N3CCCC3)nc2c1`, the “hERG current change (%, negative = inhibition) at 1uM” value falls from -1.34% to -64.6%.

Going from `CCOC(=O)c1cc(S(=O)(=O)N2CCN(Cc3ccccc3)CC2)cn1C` to `COc1ccc(C(=O)N2CCN(CCNC(=O)C(=O)Nc3ccc(Br)cc3)CC2)cc1`, the “hERG current change (%, negative = inhibition) at 1uM” value falls from 7.46% to -25.2%.

Compared with `C/C(=N\Nc1cccc2cccnc12)c1ccc[nH]1`, `COc1cccc(C2=NOC(C(=O)Nc3cccnc3Cl)C2)c1OC` (centres unmarked) is higher in “hERG current change (%, negative = inhibition) at 1uM” value: 6.24% for the first, 14.2% for the second.

First: CCCc1ccc2c(N)c(C#N)sc2n1
Second: Cc1ccc(/C=N\NC(=O)CCc2n[nH]c(=O)[nH]c2=O)o1
The “hERG current change (%, negative = inhibition) at 1uM” value of the first is lower: 1.34% for the first, 10.9% for the second.

Going from `CC(C)C(NC(=O)c1c(F)cccc1F)C(=O)NCC(c1ccccc1)N(C)C` (centres unmarked) to `CC(CCc1ccc(O)cc1)NCCC(c1ccccc1)c1ccccc1` (centres unmarked), the “hERG current change (%, negative = inhibition) at 1uM” value falls from 7.89% to -84.2%.

Compared with `COc1ccccc1NS(=O)(=O)c1cccc(C(=O)NCC(c2ccc(F)cc2)N2CCOCC2)c1` (centres unmarked), `CC(=O)c1ccc(NC(=S)Nc2cccc(S(=O)(=O)Nc3c(C)n(C)n(-c4ccccc4)c3=O)c2)cc1` is higher in “hERG current change (%, negative = inhibition) at 1uM” value: -2.64% for the first, 11.4% for the second.

Compared with `O=c1oc2cc(Oc3ccc(C(F)(F)F)cc3[N+](=O)[O-])ccc2c2c1CCCC2`, `COc1ccc(Cl)cc1C(=O)Nc1ccc2nc3n(c(=O)c2c1)CCCC3` is lower in “hERG current change (%, negative = inhibition) at 1uM” value: 7.24% for the first, -51.8% for the second.

Compared with `COc1ccc(OC)c(C(O)c2nc3ccccc3n2C(C)C)c1` (centres unmarked), `COc1ccccc1C(=O)Nc1ccc2nc3n(c(=O)c2c1)CCCC3` is lower in “hERG current change (%, negative = inhibition) at 1uM” value: 12.9% for the first, -2.02% for the second.

Compared with `COc1cccc2cc(C(=O)C3=C(O)C(=O)N(Cc4ccco4)C3c3cccnc3)oc12` (centres unmarked), `CCOC(=O)C1=C(c2ccccc2)Nc2ncnn2C1c1cccc(OC)c1OC` (centres unmarked) is higher in “hERG current change (%, negative = inhibition) at 1uM” value: -5.76% for the first, 21.4% for the second.

Going from `CCOc1ccc(OCCCC(=O)ON=C(N)c2ccccc2C)cc1` to `N#Cc1ccccc1OCC(=O)OCC(=O)c1c[nH]c2ccccc12`, the “hERG current change (%, negative = inhibition) at 1uM” value rises from 2.24% to 7.92%.

Compared with `c1ccc2c(N3CCCCC3)nc(N3CCCCC3)nc2c1`, `O=c1c2c3c(sc2n(CCN2CCCCC2)c(=O)n1Cc1ccco1)CCCCC3` is higher in “hERG current change (%, negative = inhibition) at 1uM” value: -3.29% for the first, 3.26% for the second.

Compared with `O=c1c2c3c(sc2n(CCN2CCOCC2)c(=O)n1Cc1ccco1)CCCCC3`, `O=c1c2c3c(sc2n(CCN2CCCC2)c(=O)n1Cc1ccco1)CCCCC3` is lower in “hERG current change (%, negative = inhibition) at 1uM” value: -9.12% for the first, -67% for the second.

First: COc1ccc(CNC(=O)NCc2ccc(OC)c(OC)c2)cc1OC
Second: COc1cc(C(=O)Nc2ccc3nc4n(c(=O)c3c2)CCCCC4)cc(OC)c1OC
The “hERG current change (%, negative = inhibition) at 1uM” value of the first is higher: 17.1% for the first, -1.94% for the second.

Compared with `O=c1cc2oc3cc(O)c(O)cc3c(-c3ccccc3[N+](=O)[O-])c-2cc1O`, `Cc1cc(O)c(C(=O)/C=C/c2ccccc2O)c(=O)o1` is lower in “hERG current change (%, negative = inhibition) at 1uM” value: 8.61% for the first, 8.29% for the second.

Compared with `O=C(CSc1nc(O)cc(=O)[nH]1)Nc1ccc2c(c1)CCC2`, `O=C(Nc1ccc2c(c1)OCO2)c1cnccn1` is lower in “hERG current change (%, negative = inhibition) at 1uM” value: 18.4% for the first, 8.63% for the second.

Compared with `O=[N+]([O-])c1ccc(OCC(O)CNCCNc2nccc(C(F)(F)F)n2)cc1` (centres unmarked), `COc1ccc(OCC(O)CNCCNc2nccc(C(F)(F)F)n2)cc1` (centres unmarked) is higher in “hERG current change (%, negative = inhibition) at 1uM” value: -77.9% for the first, -6.87% for the second.

Going from `OC(CNCCNc1ncccc1C(F)(F)F)COc1ccc(F)cc1` (centres unmarked) to `COc1ccc(CCC(C)NCc2cccc(Br)c2)cc1` (centres unmarked), the “hERG current change (%, negative = inhibition) at 1uM” value falls from -25.6% to -32.1%.

Compared with `COc1ccccc1CCNC(C)CCc1ccc(O)cc1` (centres unmarked), `CC(CCc1ccc(O)cc1)NCCc1ccc(O)c(O)c1.Cl` (centres unmarked) is higher in “hERG current change (%, negative = inhibition) at 1uM” value: -10.8% for the first, 2.55% for the second.

First: CC(CCc1ccc(O)cc1)NCc1ccc(Cl)cc1Cl (centres unmarked)
Second: CC(CCc1ccc(O)cc1)NCc1ccc(Br)cc1 (centres unmarked)
The “hERG current change (%, negative = inhibition) at 1uM” value of the first is higher: -10.9% for the first, -66.8% for the second.

Compared with `NC(=O)NCc1ccc(F)cc1`, `COc1cc(NS(=O)(=O)c2ccc(NC(=O)/C=C/C(=O)O)cc2)nc(OC)n1` is higher in “hERG current change (%, negative = inhibition) at 1uM” value: 4.8% for the first, 5.24% for the second.

Going from `COc1ccc(-c2noc3c2-c2nc(-c4ccccc4C)sc2CC3)cc1` to `CCN(CC)CCNc1ncnc2c1[nH]c1ccc(OC)cc12`, the “hERG current change (%, negative = inhibition) at 1uM” value falls from 15.4% to -42.6%.

Going from `CCOc1c(Br)cc(CNc2ncn[nH]2)cc1OC` to `COc1ccc2[nH]c3c(NCCCOC(C)C)ncnc3c2c1`, the “hERG current change (%, negative = inhibition) at 1uM” value rises from 9.07% to 22.8%.

Going from `COc1ccc(C(F)(F)F)cc1NC(=O)c1nc2nc(C)cc(C(F)F)n2n1` to `COc1ccc2[nH]c3c(NCCN(C(C)C)C(C)C)ncnc3c2c1`, the “hERG current change (%, negative = inhibition) at 1uM” value falls from 17.2% to -71.9%.

In the case of `O=C(O)C1=C[C@@H](C2CC2)C[C@@H](OCCCCO)O1`, the “hERG current change (%, negative = inhibition) at 1uM” value is reported as 10.7%.
